AMA1 RON2 block: AMA1-RON2 (P. falciparum) interaction inhibition | AlphaScreen AMA1-biotinylated RON2 peptide binding | Potency, µM (highest dose often 58.2 µM), inactives show at the highest dose activity change, negative = inhibition, most hits filed as inhibitors | 0.2% of 360,000 active;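 further: 0% = vehicle wells and -100% = peptide control; nearly all actives have a fitted effect of over 45% in size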
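AMA1 (3D7) with his tag at 25 nM final met compounds first, then biotinylated RON2 peptide at 25 nM; detection used donor plus acceptor beads, 10 µg/mL apiece, read by AlphaScreen after 30 min at room temperature.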
Pf growth 96h: P. falciparum growth inhibition at 96 hour, primary screen for plastid delayed-death inhibitors; P. falciparum luciferase reporter growth, 96 h; Potency, µM (titrated, usually from 28.7 µM), inactives show top-dose activity change, negative = inhibition, hits mostly inhibitors; 6.9% of 320,000 active
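Cell-based qHTS: luciferase-tagged P. falciparum in erythrocytes (2% hematocrit, 0.05% parasitemia final) incubated with compounds for 96 hours, 37 C, 5% CO2; luciferase detection reagent then added and luminescence measured.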
HCV inhibitor: HCV inhibition; Huh7.5.1 HCVcc-Cre infection, luciferase reporter, 44 h; Potency, µM (top dose mostly 41.8 µM), for inactives: at the top dose activity change, negative = inhibition, most hits filed as inhibitors; 3.4% of 340,000 active; AID 651820
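HCVcc-Cre virus at an moi near 0.5 was added right after compound to cells cultured 4 h from seeding (1,000 cells/well). Luciferase activity was determined 44 h later, 15 min after substrate addition at RT.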
Pf growth 48h: P. falciparum growth inhibition at 48 hours (one generation); P. falciparum luciferase growth in erythrocytes, 48 h; Potency, µM (titrated, usually from 28.7 µM), inactives show at the top dose activity change, negative = inhibition, hits mostly inhibitors; 5.9% of 310,000 active; AID 504832
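Cell-based growth assay: transgenic P. falciparum expressing firefly luciferase, cultured in red cells within RPMI 1640 containing 0.5% w/v Albumax, 24 mM bicarbonate and gentamycin. A drop in luciferase activity indicates inhibition.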
Numbers without * were called inactive; u = inconclusive; x = no result shown; ! = not active in a repeat; [ ] = remark or other dose. Most compounds without a hit are left out; they make up all but 11% or so of the library. The call rests on the fitted dose curve; in most records, active means well fitted curve in the direction sought with a large enough effect; inconclusive means small, poorly fitted or top-dose-only effect, or another doubt; inactive means no such curve, though single readings can be large; an effect the other way counts as inactive or inconclusive. Unless noted, on the % scale 0 is the no-effect control and ±100 the full control effect; potency means the concentration at half of the fitted maximal effect.

SMILES	AMA1 RON2 block	Pf growth 96h	HCV inhibitor	Pf growth 48h
CC(=O)c1ccc2c(c1)C1C=CCC1C(C(=O)O)N2 (stereo not given)	4µM*	22%	-6%	33%
CC(COc1ccc(/C=C/c2ccccc2)cc1)[N+](C)(C)C (stereo not given)	-10%	0.93µM*	-22%	1.3µM*
O=C(OCC#CCSc1nnc(-c2cccc3ccccc23)o1)c1ccco1	1%	9%	-16%	5%
CN(C)S(=O)(=O)c1ccc(N2CCCC2)c(C(=O)NCC2COc3ccccc3O2)c1 (stereo not given)	0%	-23%	-17%	u
c1ccc(C(c2nnnn2Cc2ccco2)N2CCN(c3nc4ccccc4s3)CC2)cc1 (stereo not given)	-1%	x	u	u
Cc1ccc(NC(=O)CCN2CCC(Cc3ccccc3)CC2)cc1	-6%	10µM*	-25%	7.4µM*
Cc1noc(C)c1COc1ccccc1C(=O)Nc1ccc(C(N)=O)cc1	0%	u	-5%	-16%
O=C(CCNC(=O)OCc1ccccc1)NC1CCCCC1	5%	3.7µM*	15%	-1%
CN(Cc1cccs1)c1ncnc2sccc12	8%	3%	11µM*	-14%
CN(C(=O)CCN1C(=O)/C(=C/c2ccccc2)SC1=S)C1CCS(=O)(=O)C1 (stereo not given)	16%	2.6µM*	4%	u
COc1ccccc1C(=O)N/N=C(\C)c1cccnc1	13%	x	-12%	x
CCCOc1cc(N)ccc1C(=O)OCCN(CC)CC	0%	0.72µM*!	25%	15%
CN1CCN(c2ccc(-c3cccc(NC(=O)COc4ccc(Cl)cc4Cl)c3)nn2)CC1	-3%	-2%	11µM*	-86%
Cc1ccc(C(=O)O/N=C(\N)Cc2cccc3ccccc23)cc1	0%	22%	-6%	1.9µM*
CCOC(=O)c1c(CN(C)C)n(-c2ccccc2)c2cc(Br)c(OC)cc12	u	14%	7.9µM*	u
CN(CC(=O)Nc1ccc(F)cc1)C(=O)c1cn(-c2ccccc2)nc1-c1cccs1	-4%	u	u	u
CS(=O)(=O)c1ccccc1C(=O)Nc1cccc(-c2nc3ccccc3o2)c1	-3%	10%	11µM*	14%
CN(C)CCCNS(=O)(=O)c1ccc(-n2nnc3ccccc32)c([N+](=O)[O-])c1	-3%	u	18µM*	0%
Cc1c(C(=O)Oc2ccc(F)cc2)sc2ncn(Cc3cccc(F)c3)c(=O)c12	1%	11%	7%	3%
Cc1sc(NC(=O)C2=COCCO2)c(C(N)=O)c1C	17%	91%	13%	51%
Cc1ccc(C)c(NC(=S)NCCc2ccc(F)cc2)c1	55%	u	u	13µM*
C#CCOCCOCCOCCNc1nc(N2CCOCC2)nc(N2CCN(C(=O)CCCCCCCCCCNC(=O)[C@@H](CCSC)n3cc(CCO)nn3)CC2)n1	16%	u	-28%	0.66µM*
Cc1ccccc1NC(=O)N1CCCC(c2nc(-c3ccc(C(C)C)cc3)no2)C1 (stereo not given)	-13%	-8%	13µM*	-15%
CCN(CC(=O)Nc1ccccc1OC)C(=O)CSCC(=O)Nc1cccc(C)c1	12%	x	-4%	x
CCOc1ccccc1NC(=O)Nc1ccc2c(c1)CCC2	-10%	u	13µM*	12%
SMILES	AMA1 RON2 block	Pf growth 96h	HCV inhibitor	Pf growth 48h
COc1ccccc1C(=O)NNC(=S)NC(=O)c1cc(OC)c(OC)c(OC)c1	111%	13µM*	u	-12%
CCOC(=O)[C@@H]1[C@H]2COc3ccc(Br)cc3[C@H]2N2C(=O)N(c3ccc(F)cc3)C(=O)[C@]12C	-3%	u	-9%	u
O=C(CSc1ccc(Cl)cc1)Nc1ccc(-c2nc3ccccc3[nH]2)cc1	9%[11.6 µM]	10%	-11%	4.1µM*
COc1ccccc1N1CCN(C2CCCN(C(=O)c3snnc3C)C2)CC1 (stereo not given)	-5%	13µM*	18%	0%
O=S1(=O)CC(N2CCSCC2)CN1Cc1cn(Cc2cccc(C(F)(F)F)c2)nn1 (stereo not given)	-3%	x	x	x
CC(C)(C)Nc1c([N+](=O)[O-])c(=O)sc2ccccc12	0%	-17%	-29%	19%
COc1ccc(C(=O)/C=C/c2cn(CC(O)CN3CCN(C)CC3)c3ccccc23)cc1OC (stereo not given)	-21%	12µM*	-75%	4.7µM*
COc1cc(C=Cc2nnc3c4ccccc4cnn23)cc(OC)c1OC	3%	x	x	x
Cc1ccc(CSCCNS(=O)(=O)c2ccccc2)cc1	-5%	1.5µM*	-17%	2%
COC(=O)[C@@H]1CC[C@H](C)[C@@H](c2ccc(C)cc2)N1C(=O)c1ccc(/C=N/OC[C@@H](O)COCc2ccco2)cc1	x	6.6µM*	u	6.6µM*
CCOC(=O)C1CCCN(c2nc3ccccc3nc2C(C#N)C(=O)OCC)C1 (stereo not given)	-6%	7.4µM*	u	u
CCCC1(c2ccccc2)NC(=O)N(CC(=O)c2[nH]c(C)c(C(=O)OCC)c2C)C1=O (stereo not given)	0%	8.3µM*	u	4.1µM*
COc1ccc(C2c3c(-c4ccccc4O)n[nH]c3C(=O)N2Cc2ccco2)cc1 (stereo not given)	49%	9.3µM*	-26%	u
CCOc1cc(C(=S)N2CCCC2)ccc1OC	-4%	12%	3%	x
CN(C)c1ccc(N=Nc2ccc3ncccc3c2)cc1	u	x	6%	x
COc1ccc(NC(=O)CS(=O)(=O)Cc2nc(-c3ccc(C)cc3)oc2C)cc1	-2%	-26%	-13%	42%
COc1ccc(NC(=O)NNC(=O)C(C)Oc2ccc(C(C)C)cc2)c(OC)c1 (stereo not given)	93%	u	6%	17%
O=C(COC(=O)c1c(Cl)cccc1Cl)Nc1cc(Cl)ccc1Oc1ccccc1	8%	u	-9%	13µM*
COCC(C)n1c(C)cc(C(=O)COC(=O)c2ccc3c(c2)NC(=O)CS3)c1C (stereo not given)	15%	7.4µM*	u	10µM*
CCCNC(=O)C1(C)CCCN(Cc2ccc(-c3ccccc3)o2)C1 (stereo not given)	0%	x	x	x
COc1ccc(C(=O)N/N=C/c2ccc(N3CCOCC3)s2)cc1OC	113%	u	8%	u
Cc1cnc(CN(C)C(=O)c2ccc3oc(Cc4ccc(Cl)cc4)nc3c2)[nH]1	-5%	4%	u	u
O=C(Nc1cccc(Cl)c1)c1ccc(-n2cncn2)c([N+](=O)[O-])c1	12%	u	u	12µM*
COc1ccc(CC(NC(C)=O)C(=O)NC2CCN(S(=O)(=O)c3ccc(NC(C)=O)cc3)CC2)cc1OC (stereo not given)	1%	13µM*	1%	0%
CN(C)CCCNc1cc(O)c2ncccc2c1	x	4.7µM*	x	4.1µM*
O=C(COc1ccc(Cl)cc1Cl)Nc1ccc(CN2CCCCC2)cc1	-3%	15%	-8%	u
CCN1CCN(CCCNC(=O)c2cc3cc4ccc(OC)cc4nc3o2)CC1	10%	45%	u	13µM*
Cc1nc(NC(=O)C23CC4CC(CC(C4)C2)C3)sc1Cc1ccc2c(c1)OCO2	u	1.7µM*	u	u

Bioassay records from PubChem.
